From publication PMC10726135, “HNF4α isoforms regulate the circadian balance between carbohydrate and lipid metabolism in the liver”
In all, about 18,000 sequences were measured (“log2 normalized intensity”: median about 0.36, highest 2% from about 7.3 on). The sample holds the highest values, similar sequences and a random draw of the others, so the mix is not that of the screen.

These sequences were tested against T1, HNF4alpha8 (COS-7 nuclear extract) (Homo sapiens, UniProt P41235-5 1-452) (assay: protein-binding microarray; COS-7 nuclear extract on double-stranded Agilent 4x180k PBM; binding buffer, salt, pH and temperature not given in the material; high values mean tight binding). Settings: chain copies: 2; label: 3' end of strand 1 on the slide; dsDNA, one strand shown.
T1 sequence: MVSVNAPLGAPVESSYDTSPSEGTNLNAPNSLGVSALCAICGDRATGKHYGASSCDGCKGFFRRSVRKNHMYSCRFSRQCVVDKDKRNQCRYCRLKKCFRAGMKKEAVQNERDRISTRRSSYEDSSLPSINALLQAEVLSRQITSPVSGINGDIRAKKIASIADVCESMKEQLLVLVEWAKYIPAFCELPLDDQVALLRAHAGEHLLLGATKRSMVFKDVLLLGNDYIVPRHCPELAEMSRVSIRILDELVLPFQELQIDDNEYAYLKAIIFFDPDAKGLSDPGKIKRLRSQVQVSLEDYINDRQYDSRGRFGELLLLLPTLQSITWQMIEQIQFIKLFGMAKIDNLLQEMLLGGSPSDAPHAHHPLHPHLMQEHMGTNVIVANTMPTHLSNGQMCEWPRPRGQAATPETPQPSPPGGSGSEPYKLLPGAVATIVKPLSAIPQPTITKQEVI
Outline: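 Nuclear extracts came from COS-7 cells transiently transfected by CaPO4 with a human HNF4α isoform expression vector. They were applied to a custom Agilent SurePrint G3 4x180k array of ~60-nt oligonucleotides, made double-stranded, with ~44,000 test sequences spotted in quadruplicate. Bound HNF4α was imaged at 2-µm resolution on an Agilent G2565CA scanner. Binding signal was taken as background-corrected, normalized gProcessedSignal from Agilent software.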

Row | Sequence | binding signal [log2 normalized intensity]
1 | TTCCTCCAGCCTGTCGGAATTTGCCCTGTGGCCTAGGGAGATTAGAGTATCGGTCGA | 5.15
2 | AAGTGCGTCCTGTGGCAAAGGTGAATGACCGCCTAGGGAGATTAGAGTATCGGTCGA | 2.99
3 | AATTCATCTCTAAGCTACTGAAAATGACCTGCCTAGGGAGATTAGAGTATCGGTCGA | 3.88
4 | GACAGCTGGGCCCTGCCTGACCTGCCCTTTGCCTAGGGAGATTAGAGTATCGGTCGA | 5.01
5 | GGTCCTAAGACTAACCTTTGACCATCCACGGCCTAGGGAGATTAGAGTATCGGTCGA | 6.44
6 | GTCTCTCAGGCACAGCTCGACCTTTGACCTGCCTAGGGAGATTAGAGTATCGGTCGA | 10
7 | TCCTCAGGGAATTTCTAGGTTTGATCTTTGGCCTAGGGAGATTAGAGTATCGGTCGA | 3.49
8 | CCTAGCCCCACCAAACTGACAGGTTAGACTGCCTAGGGAGATTAGAGTATCGGTCGA | 2.33
9 | TTGACCTTTATACCTGTACGTTACTCTGTAGCCTAGGGAGATTAGAGTATCGGTCGA | 4.37
10 | AAGGACAAAGGTCATGTTTTCAAACAATGAGCCTAGGGAGATTAGAGTATCGGTCGA | 5.49
11 | TGTTTGCCTCTCAGCTCATTCAAAGTCCAAGCCTAGGGAGATTAGAGTATCGGTCGA | 4.2
12 | TCTTTACACCATTGCAAGGATTCCAAATTTGCCTAGGGAGATTAGAGTATCGGTCGA | 0.0367
13 | ACCGTAAATGCATTATTGCACTGTGCTTTGGCCTAGGGAGATTAGAGTATCGGTCGA | 1.3
14 | ATCTCTAAGCTACTGAAAATGACCTTTGTTGCCTAGGGAGATTAGAGTATCGGTCGA | 6.73
15 | AAGCACATACTTCTTCCTGTTTGACCTTCGGCCTAGGGAGATTAGAGTATCGGTCGA | 5.61
16 | GCCACCCTCTGGCCACCAGTTATTCATGTCGCCTAGGGAGATTAGAGTATCGGTCGA | 0.887
17 | TCTTTAAGGACCACATCAAAGGTCATCTCTGCCTAGGGAGATTAGAGTATCGGTCGA | 5.09
18 | CTATTTCTGACCTTTGCACCAGAGATAATAGCCTAGGGAGATTAGAGTATCGGTCGA | 6.97
19 | CTTTAGCACCTTCATCCAAAGATGACCTTTGCCTAGGGAGATTAGAGTATCGGTCGA | 8.24
20 | TTACCCTGCAGTGTGACCTTTGCCTTCTTGGCCTAGGGAGATTAGAGTATCGGTCGA | 8.09
21 | GATGCTAGGTTTGTGAGTCCAAAGGTCAGCGCCTAGGGAGATTAGAGTATCGGTCGA | 9.81
22 | GTCCACACATTCCTAGACCTTTGACCTTTAGCCTAGGGAGATTAGAGTATCGGTCGA | 8.88
23 | CCTTGATGTGTATTTGTAGCTTCAAACCAGGCCTAGGGAGATTAGAGTATCGGTCGA | 1.52
24 | ACCGGCAGAGAGAAGCCACTGCGACCTTTGGCCTAGGGAGATTAGAGTATCGGTCGA | 5.59
25 | TGGGCTCCTGCCTTGGAGAAGTGAACTTTGGCCTAGGGAGATTAGAGTATCGGTCGA | 5.62
26 | GTGACGGAGGTGACCTTTGGTTGTCCTTACGCCTAGGGAGATTAGAGTATCGGTCGA | 4.94
27 | ATTATGGTAGGCAGCCTCTGAGATGGACTCGCCTAGGGAGATTAGAGTATCGGTCGA | 3.96
28 | TGGACTTTGAACCTCTCTTCTTTTTCGTCTGCCTAGGGAGATTAGAGTATCGGTCGA | 7.42

Row | Sequence | binding signal [log2 normalized intensity]
29 | GGATCGGAACCCCACCCCCACGCCCCCCAGGCCTAGGGAGATTAGAGTATCGGTCGA | 7.03
30 | CCTTACCTCCATTAACTAACCTTTGAACCAGCCTAGGGAGATTAGAGTATCGGTCGA | 7.58
31 | TTCCTGCATTAACATCAACATGGACTTTGAGCCTAGGGAGATTAGAGTATCGGTCGA | 9.28
32 | GGTCAAAGGTCAGTTTCTTTAAGACAAGTGGCCTAGGGAGATTAGAGTATCGGTCGA | 5.86
33 | AGTGGACTTTGACCTTGTTTTCAATGACTAGCCTAGGGAGATTAGAGTATCGGTCGA | 7.8
34 | ATTATCTGCTTTTATGACCTTTGACTGCAGGCCTAGGGAGATTAGAGTATCGGTCGA | 7.32
35 | TCCACAGTCAAGGCCAAAGGTTAAAAATAAGCCTAGGGAGATTAGAGTATCGGTCGA | 4.8
36 | GCTTGGCAAACATTTCACTTTGCTCCCTCCGCCTAGGGAGATTAGAGTATCGGTCGA | 2.18
37 | GTTGAGAACTGAGTTTAGAATTTGAACTATGCCTAGGGAGATTAGAGTATCGGTCGA | 3.68
38 | AGCGATCATGGGTGACCCGTTAAGAATGAGGCCTAGGGAGATTAGAGTATCGGTCGA | 1.24
39 | ACTTCGCTGGAGGTGTTAAAGTGCCATTGAGCCTAGGGAGATTAGAGTATCGGTCGA | 1.75
40 | GGGCAAATCTGAGGTCAAAGCTGTCAGAGAGCCTAGGGAGATTAGAGTATCGGTCGA | -0.316
41 | AAATGAAGTGGTATCCTGCAGTCAGTCTGAGCCTAGGGAGATTAGAGTATCGGTCGA | -0.508
42 | CCCTCTGAGTGTTTGACCTTTCACCCAGAAGCCTAGGGAGATTAGAGTATCGGTCGA | 7.2
43 | CGCTCTGAGTGACCTTTCACCCGCGCCCAGGCCTAGGGAGATTAGAGTATCGGTCGA | 6.45
44 | GCACTGATAAGCGTATTTCAACCTTTGATCGCCTAGGGAGATTAGAGTATCGGTCGA | 8.45
45 | GATACAACGGTTCAAAGGACAGACTTTGGAGCCTAGGGAGATTAGAGTATCGGTCGA | 4.08
46 | CTCCAGGGCACTGCCCTTTGGAACCTGCCCGCCTAGGGAGATTAGAGTATCGGTCGA | 6.57
47 | AGGAGGAGGTTCCTGGAACTCTGACCTTTGGCCTAGGGAGATTAGAGTATCGGTCGA | 6.98
48 | GCTTGTTCTCTCCCCCAACCCCACCTTCATGCCTAGGGAGATTAGAGTATCGGTCGA | 4.61
49 | GCTCAGCTGGTTGCCCCTTTGACCCTCGGGGCCTAGGGAGATTAGAGTATCGGTCGA | 7.06
50 | GAATGCAACCACACCAACATGGACTTTGTCGCCTAGGGAGATTAGAGTATCGGTCGA | 6.59
51 | CTGGGCCCTGCCTGACCTGCCCTTTGTCCCGCCTAGGGAGATTAGAGTATCGGTCGA | 6.91
52 | TCTGATACATTGGACAACTGTACTTTGGACGCCTAGGGAGATTAGAGTATCGGTCGA | 8.02
53 | AGGATGTGTGCTCGAGGTGGACTTTCCCCCGCCTAGGGAGATTAGAGTATCGGTCGA | 6.75
54 | AGAAGCCACTGCGACCTTTGCCCTCCCTAAGCCTAGGGAGATTAGAGTATCGGTCGA | 8.33
55 | GGGGAGGGCATGGACTTTGGAATTAAGGAGGCCTAGGGAGATTAGAGTATCGGTCGA | 5.91
